log2 fold change data for 35 targets are collected here from the supplement of paper PMC10849652.

Targets with a hit are over-represented here; the source holds about 7,900 in all. About 0.6% of all pairs of compound and target were hits. A number with no mark means an inactive call.

Chain of UniProt Q12851 (Q12851 whole entry, looked up): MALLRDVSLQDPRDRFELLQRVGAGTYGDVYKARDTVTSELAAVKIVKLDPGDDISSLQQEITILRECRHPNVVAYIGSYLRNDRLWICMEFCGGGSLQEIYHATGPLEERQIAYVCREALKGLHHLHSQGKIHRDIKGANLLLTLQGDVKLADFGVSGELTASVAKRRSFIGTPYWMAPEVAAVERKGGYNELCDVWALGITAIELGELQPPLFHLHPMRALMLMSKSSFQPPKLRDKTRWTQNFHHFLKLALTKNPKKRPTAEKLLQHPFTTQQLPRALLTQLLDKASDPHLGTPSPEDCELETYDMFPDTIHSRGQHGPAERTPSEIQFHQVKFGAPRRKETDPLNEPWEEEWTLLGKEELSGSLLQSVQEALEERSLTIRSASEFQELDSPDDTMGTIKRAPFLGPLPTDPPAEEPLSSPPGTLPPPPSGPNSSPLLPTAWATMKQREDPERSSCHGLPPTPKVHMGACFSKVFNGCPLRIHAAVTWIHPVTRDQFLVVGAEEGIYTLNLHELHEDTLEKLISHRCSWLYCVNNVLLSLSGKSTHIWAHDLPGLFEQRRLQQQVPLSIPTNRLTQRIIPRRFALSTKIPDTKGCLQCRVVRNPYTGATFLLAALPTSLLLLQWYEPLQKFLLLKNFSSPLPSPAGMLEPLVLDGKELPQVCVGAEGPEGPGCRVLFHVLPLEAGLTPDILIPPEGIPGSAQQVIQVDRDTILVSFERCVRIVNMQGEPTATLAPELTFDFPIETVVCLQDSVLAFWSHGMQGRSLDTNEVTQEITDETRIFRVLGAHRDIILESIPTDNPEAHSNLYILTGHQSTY
Chain of UniProt Q86UD3 (Q86UD3 whole entry, looked up): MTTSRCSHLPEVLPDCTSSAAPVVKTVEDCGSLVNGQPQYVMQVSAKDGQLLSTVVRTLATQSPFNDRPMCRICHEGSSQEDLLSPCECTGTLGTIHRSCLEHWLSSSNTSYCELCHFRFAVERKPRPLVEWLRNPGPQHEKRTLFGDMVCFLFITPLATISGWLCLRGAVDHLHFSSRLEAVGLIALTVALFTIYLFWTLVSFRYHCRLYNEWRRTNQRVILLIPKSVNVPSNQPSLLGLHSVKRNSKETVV
Chain of UniProt Q9Y5V3 (Q9Y5V3 whole entry, looked up): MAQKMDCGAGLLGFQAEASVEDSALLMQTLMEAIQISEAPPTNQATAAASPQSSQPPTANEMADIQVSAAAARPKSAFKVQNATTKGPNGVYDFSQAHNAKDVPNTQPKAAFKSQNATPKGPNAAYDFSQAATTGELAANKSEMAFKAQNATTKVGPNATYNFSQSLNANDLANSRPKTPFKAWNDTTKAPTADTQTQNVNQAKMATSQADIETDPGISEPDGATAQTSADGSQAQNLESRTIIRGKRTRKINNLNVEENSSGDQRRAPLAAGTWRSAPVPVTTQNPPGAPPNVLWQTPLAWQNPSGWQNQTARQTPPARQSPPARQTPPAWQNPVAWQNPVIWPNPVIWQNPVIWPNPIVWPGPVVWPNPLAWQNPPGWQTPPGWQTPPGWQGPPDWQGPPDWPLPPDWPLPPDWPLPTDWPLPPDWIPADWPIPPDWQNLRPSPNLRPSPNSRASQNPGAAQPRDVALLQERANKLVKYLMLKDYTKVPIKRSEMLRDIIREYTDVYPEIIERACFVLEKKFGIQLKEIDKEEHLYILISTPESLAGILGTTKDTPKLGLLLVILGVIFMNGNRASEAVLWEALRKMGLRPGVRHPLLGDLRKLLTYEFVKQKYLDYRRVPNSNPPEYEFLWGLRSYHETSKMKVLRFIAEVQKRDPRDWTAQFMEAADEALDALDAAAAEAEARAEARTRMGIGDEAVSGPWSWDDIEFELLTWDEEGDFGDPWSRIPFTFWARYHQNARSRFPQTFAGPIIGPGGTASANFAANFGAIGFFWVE
Chain of UniProt Q9BQD3 (Q9BQD3 whole entry, looked up): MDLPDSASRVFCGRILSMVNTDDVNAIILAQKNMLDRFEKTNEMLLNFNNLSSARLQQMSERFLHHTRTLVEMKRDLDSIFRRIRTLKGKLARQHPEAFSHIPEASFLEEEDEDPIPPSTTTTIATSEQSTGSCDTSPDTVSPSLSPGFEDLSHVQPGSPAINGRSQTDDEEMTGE
Chain of UniProt O00214 (O00214 whole entry, looked up): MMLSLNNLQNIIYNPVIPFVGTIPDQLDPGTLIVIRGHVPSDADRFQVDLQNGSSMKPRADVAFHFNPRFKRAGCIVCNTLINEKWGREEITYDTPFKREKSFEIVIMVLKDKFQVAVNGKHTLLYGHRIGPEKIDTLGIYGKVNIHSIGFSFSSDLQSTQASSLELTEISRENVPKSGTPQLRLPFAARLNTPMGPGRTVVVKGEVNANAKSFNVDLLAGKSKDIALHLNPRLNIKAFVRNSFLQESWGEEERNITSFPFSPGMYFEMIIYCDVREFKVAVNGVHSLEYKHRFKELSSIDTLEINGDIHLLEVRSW
Chain of UniProt P13473 (P13473 whole entry, looked up): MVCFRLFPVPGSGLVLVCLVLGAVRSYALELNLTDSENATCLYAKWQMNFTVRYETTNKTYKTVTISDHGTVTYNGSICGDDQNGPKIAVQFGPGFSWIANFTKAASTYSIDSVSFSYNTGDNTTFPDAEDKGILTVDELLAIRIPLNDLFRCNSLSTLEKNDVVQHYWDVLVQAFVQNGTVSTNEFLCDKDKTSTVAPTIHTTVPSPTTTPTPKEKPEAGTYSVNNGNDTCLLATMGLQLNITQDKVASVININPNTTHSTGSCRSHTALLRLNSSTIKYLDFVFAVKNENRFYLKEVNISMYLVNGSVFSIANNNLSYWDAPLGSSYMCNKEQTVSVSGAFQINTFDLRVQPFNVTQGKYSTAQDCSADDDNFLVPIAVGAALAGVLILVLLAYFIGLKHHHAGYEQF
Chain of UniProt Q14680 (Q14680 whole entry, looked up): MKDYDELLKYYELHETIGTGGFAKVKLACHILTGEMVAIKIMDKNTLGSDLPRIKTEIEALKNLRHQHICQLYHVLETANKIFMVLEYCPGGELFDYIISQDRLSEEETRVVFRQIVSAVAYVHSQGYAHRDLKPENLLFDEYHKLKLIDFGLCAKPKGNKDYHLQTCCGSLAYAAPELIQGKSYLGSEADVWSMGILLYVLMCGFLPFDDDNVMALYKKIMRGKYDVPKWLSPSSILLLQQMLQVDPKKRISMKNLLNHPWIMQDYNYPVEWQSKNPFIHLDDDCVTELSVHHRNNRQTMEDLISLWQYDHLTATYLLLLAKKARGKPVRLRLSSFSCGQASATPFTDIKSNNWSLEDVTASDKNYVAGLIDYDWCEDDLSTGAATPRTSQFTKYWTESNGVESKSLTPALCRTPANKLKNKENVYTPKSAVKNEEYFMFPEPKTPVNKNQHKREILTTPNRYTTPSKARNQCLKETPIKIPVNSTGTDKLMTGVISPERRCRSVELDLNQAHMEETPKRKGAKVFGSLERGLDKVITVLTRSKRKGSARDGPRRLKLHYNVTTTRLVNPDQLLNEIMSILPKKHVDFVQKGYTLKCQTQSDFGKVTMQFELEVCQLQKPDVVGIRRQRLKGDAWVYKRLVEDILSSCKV
Chain of UniProt Q2M2Z5 (Q2M2Z5 whole entry, looked up): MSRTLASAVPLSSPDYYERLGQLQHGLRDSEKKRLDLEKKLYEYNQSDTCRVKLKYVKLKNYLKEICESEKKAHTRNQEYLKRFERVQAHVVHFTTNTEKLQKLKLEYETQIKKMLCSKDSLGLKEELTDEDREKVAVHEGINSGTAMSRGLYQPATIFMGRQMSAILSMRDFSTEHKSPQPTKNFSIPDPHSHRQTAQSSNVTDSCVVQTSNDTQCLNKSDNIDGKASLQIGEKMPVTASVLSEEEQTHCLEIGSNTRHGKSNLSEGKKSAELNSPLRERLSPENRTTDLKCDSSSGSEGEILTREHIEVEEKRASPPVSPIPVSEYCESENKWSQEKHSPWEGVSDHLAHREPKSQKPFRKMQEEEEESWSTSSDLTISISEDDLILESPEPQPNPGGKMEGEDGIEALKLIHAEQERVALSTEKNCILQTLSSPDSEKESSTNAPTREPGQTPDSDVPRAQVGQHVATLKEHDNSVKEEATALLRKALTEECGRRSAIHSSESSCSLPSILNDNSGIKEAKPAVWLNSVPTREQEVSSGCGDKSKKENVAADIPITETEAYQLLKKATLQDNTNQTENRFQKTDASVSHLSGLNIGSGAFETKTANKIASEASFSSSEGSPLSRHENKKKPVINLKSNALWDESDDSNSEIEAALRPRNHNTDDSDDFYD
Chain of UniProt P43361 (P43361 whole entry, looked up): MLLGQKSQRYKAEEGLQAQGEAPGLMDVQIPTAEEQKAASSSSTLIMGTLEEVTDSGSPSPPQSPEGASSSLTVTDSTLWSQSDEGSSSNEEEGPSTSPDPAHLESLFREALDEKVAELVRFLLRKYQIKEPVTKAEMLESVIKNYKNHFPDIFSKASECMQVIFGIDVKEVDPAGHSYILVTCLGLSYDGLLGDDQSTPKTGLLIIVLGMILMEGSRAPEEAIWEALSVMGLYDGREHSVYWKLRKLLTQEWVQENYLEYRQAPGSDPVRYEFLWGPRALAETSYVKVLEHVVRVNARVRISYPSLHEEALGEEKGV
Chain of UniProt A4D2B0 (A4D2B0 whole entry, looked up): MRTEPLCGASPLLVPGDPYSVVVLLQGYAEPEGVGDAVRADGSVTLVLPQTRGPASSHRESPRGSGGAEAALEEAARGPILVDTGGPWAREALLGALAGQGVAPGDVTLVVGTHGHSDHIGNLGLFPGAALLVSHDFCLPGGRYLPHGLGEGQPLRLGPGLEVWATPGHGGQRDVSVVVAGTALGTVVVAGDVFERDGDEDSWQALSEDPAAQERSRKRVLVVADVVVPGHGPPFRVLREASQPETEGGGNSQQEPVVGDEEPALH
Chain of UniProt Q9UPY8 (Q9UPY8 whole entry, looked up): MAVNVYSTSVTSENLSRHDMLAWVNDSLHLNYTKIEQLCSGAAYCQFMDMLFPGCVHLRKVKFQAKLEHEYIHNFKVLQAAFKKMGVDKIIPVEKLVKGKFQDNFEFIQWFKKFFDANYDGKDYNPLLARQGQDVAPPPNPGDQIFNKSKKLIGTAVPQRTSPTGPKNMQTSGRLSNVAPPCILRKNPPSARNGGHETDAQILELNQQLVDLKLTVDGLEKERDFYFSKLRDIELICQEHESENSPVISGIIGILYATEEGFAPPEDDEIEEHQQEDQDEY

Compound in one assay: CC1=C(C=C(C=C1)NC(=O)C2=CC(=CC=C2)C(C)(C)C#N)NC3=CC4=C(C=C3)N=CN(C4=O)C
The assay can be described thus: log2 fold change, soluble protein after heating vs DMSO (PISA); higher = thermal stabilisation; K562 cells, 10 uM, 30 min; active = over 0.2 and 3.5 SD of the protein, either way, in both replicates (recomputed). In outline:
(§1)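 K562 cells at 2×10^6 cells/mL were treated for 30 min with 10 μM compound, and aliquots were heated for 3 min over 48°C-58°C before pooling. Extraction used PBS with 0.5% NP-40 at 4°C, and soluble protein was the supernatant after 21,000xg for 90 min, measured by TMTpro 16plex LC-MS/MS with channel sums equalised. Thermal stability values, relative to control samples and from duplicates, are log2 fold changes.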
Consider LSR isoform 3 (UniProt Q86X29), for which the log2 fold change is -0.232.
Same read-out and setting: with MARCHF3 (UniProt Q86UD3) the figure was 0.001; with MAGED1 isoform 2 (UniProt Q9Y5V3), 0.003.
Still for that read-out and setting: with MAP4K4 isoform 6 (UniProt O95819) the figure was -0.031.
Still for that read-out and setting: with LGALS8 isoform 2 (UniProt O00214) the figure was 0.01.
Take MFAP3 (UniProt P55082): the log2 fold change is 0.038.
On the same count and under the same terms, with LAPTM4B (UniProt Q86VI4) the figure was 0; with MAP4K2 (UniProt Q12851), -0.034; with MFSD12 isoform 3 (UniProt Q6NUT3), 0.115.
Turning to LSR (UniProt M0QZL9), the log2 fold change was -0.324.
The same measure, in the same setting: with KMT5A (UniProt Q9NQR1) the figure was 0.07; with ILF3 (UniProt Q12906), 0.106; with MELK (UniProt Q14680), -0.026.

Compound in the next assay: CC1=C(C=C(C=C1)NC(=O)C2=CC(=CC=C2)N(C)C)NC(=O)C3=CC=C(C=C3)O
Described as above. In outline: as §1
Turning to KXD1 (UniProt Q9BQD3), the log2 fold change was -0.025.
On the same count and under the same terms, with MAP2K5 (UniProt Q13163) the figure was -0.085.
The same measure, in the same setting: with ITPRID2 (UniProt P28290) the figure was -0.003.
Still for that read-out and setting: with MAPK11 (UniProt Q15759) the figure was 0.094; with LDLRAP1 (UniProt Q5SW96), -0.028.
Regarding LRRCC1 (UniProt Q9C099), the log2 fold change was 0.039.
As for KIF21A (UniProt H0YI78), the log2 fold change was -0.001.
On to MBLAC1 (UniProt A4D2B0), for which the log2 fold change was 0.079.
Still for that read-out and setting: with KIZ (UniProt Q2M2Z5) the figure was 0.057; with IGFBP6 (UniProt P24592), 0.03; with MAGEA8 (UniProt P43361), 0.009.
Still for that read-out and setting: with MFSD8 (UniProt Q8NHS3) the figure was -0.026.
Turning to MCOLN3 (UniProt Q8TDD5), the log2 fold change was 0.013.
Still for that read-out and setting: with MGRN1 isoform 2 (UniProt O60291) the figure was -0.059.

Compound in a further assay: CC1=CC=C(C=C1)SC2=C3C=C(SC3=CN=C2)C(=O)N
The assay is described as above. The method in brief:
as §1
Regarding KXD1 (UniProt Q9BQD3), the log2 fold change is 0.
The same measure, in the same setting: with ITPRID2 (UniProt P28290) the figure was -0.103.
On the same count and under the same terms, with LSR isoform 3 (UniProt Q86X29) the figure was 0.04; with MARCHF3 (UniProt Q86UD3), -0.008; with IKZF1 (UniProt R9R4D9), -0.116.
The same measure, in the same setting: with MAGED1 isoform 2 (UniProt Q9Y5V3) the figure was 0.1; with MAPRE3 isoform 2 (UniProt Q9UPY8), -0.075.
For MBLAC1 (UniProt A4D2B0), the log2 fold change is -0.093.
On the same count and under the same terms, with KIZ (UniProt Q2M2Z5) the figure was 0.003; with MAP4K2 (UniProt Q12851), 0.079.
The same measure, in the same setting: with LAMP2 isoform 2 (UniProt P13473) the figure was -0.07; with MAGEA8 (UniProt P43361), 0.02.
Still for that read-out and setting: with ING5 (UniProt Q8WYH8) the figure was 0.058; with MED29 (UniProt Q9NX70), -0.075; with MFSD8 (UniProt Q8NHS3), 0.113.
On to MELK (UniProt Q14680), for which the log2 fold change is 0.111.
Consider MCOLN3 (UniProt Q8TDD5), for which the log2 fold change was 0.15.
For the target MGRN1 isoform 2 (UniProt O60291), the log2 fold change was 0.021.

Compound in another assay: CC1=NC(=CC=C1)C2=C(N=C(N2)C(C)(C)C)C3=CC4=NC=CN=C4C=C3
The assay is described as above. The method in brief: as §1
As for MAP2K5 (UniProt Q13163), the log2 fold change was 0.017.
On to ITPRID2 (UniProt P28290), for which the log2 fold change was -0.065.
Same read-out and setting: with MAPK11 (UniProt Q15759) the figure was 0.045; with LDLRAP1 (UniProt Q5SW96), -0.102.
Same read-out and setting: with LRRFIP1 isoform 4 (UniProt Q32MZ4) the figure was 0.186; with IKZF1 (UniProt R9R4D9), 0.026.
As to MAPRE3 isoform 2 (UniProt Q9UPY8), the log2 fold change is -0.065.
For the target LGALS8 isoform 2 (UniProt O00214), the log2 fold change was -0.228.
Still for that read-out and setting: with MBLAC1 (UniProt A4D2B0) the figure was -0.098; with KIZ (UniProt Q2M2Z5), -0.068; with MAP4K2 (UniProt Q12851), 0.094.
On the same count and under the same terms, with LAMP2 isoform 2 (UniProt P13473) the figure was 0.003; with MAPK7 (UniProt Q13164), -0.169; with MAGEA8 (UniProt P43361), 0.072.
Still for that read-out and setting: with ING5 (UniProt Q8WYH8) the figure was -0.052; with MFSD8 (UniProt Q8NHS3), 0.011; with ILF3 (UniProt Q12906), -0.177.
Consider MELK (UniProt Q14680), for which the log2 fold change is -0.015.
Still for that read-out and setting: with MGRN1 isoform 2 (UniProt O60291) the figure was -0.02.

Compound in the next assay: CCCCN(Cc1ccc(C(=O)NO)cc1)C(=O)Nc1ccccc1 [Nexturastat A]
The assay is described as above. The method in brief: as §1
For the target KXD1 (UniProt Q9BQD3), the log2 fold change was -0.223.
As for ITPRID2 (UniProt P28290), the log2 fold change is -0.188.
On the same count and under the same terms, with MARCHF3 (UniProt Q86UD3) the figure was 0.081; with LRRFIP1 isoform 4 (UniProt Q32MZ4), -0.077; with MAGED1 isoform 2 (UniProt Q9Y5V3), 0.608 (active).
The same measure, in the same setting: with LGALS8 isoform 2 (UniProt O00214) the figure was 0.288; with MFAP3 (UniProt P55082), 0.11; with LEPROT (UniProt O15243), -0.02.
Turning to LAMP2 isoform 2 (UniProt P13473), the log2 fold change was -0.015.
On to MAPK7 (UniProt Q13164), for which the log2 fold change is 0.275.
The same measure, in the same setting: with LSR (UniProt M0QZL9) the figure was -0.157; with MFSD8 (UniProt Q8NHS3), -0.004; with ILF3 (UniProt Q12906), 0.347.
MELK (UniProt Q14680): the log2 fold change is 0.134.
